# GLP1R cytotox = cytotoxic in the GLP-1 receptor inverse agonist counter-screen | hit rate 0.13% among 410,000 | Potency, µM (series often up to 38.3 µM), without a hit: top-dose activity change, negative = inhibition, most hits filed as inhibitors | HEK293 cAMP-luciferase reporter cells, luminescence, 24 h | AID 624418;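 also: loss of luciferase light is scored as toxicity; potency is read from the fitted curve at half-maximal effect; % is scaled to controls: 0 for no effect and ±100 for the full control effect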
#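 Luminescence readout: signal drop marks cytotoxicity. Plated cells grew 12 h at 37 °C, 5% CO2, received 23 nL compound for 24 h, then got luciferase reagent, read after 12 min at RT.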
# GLP-1R inv ag = acts as inverse agonist at human GLP-1 receptor; Potency, µM (series often up to 38.3 µM), for the others: at the top dose activity change, negative = inhibition, usual class: inhibitors; AID 624417; P43220; hit rate 1.6% among 410,000; HEK293 GLP-1R CRE-luciferase, luminescence, 24 h; GLP-1R form is constitutively active; also: potency is read from the fitted curve at half-maximal effect; % is scaled to controls: 0 for no effect and ±100 for the full control effect; nearly all actives have a fitted effect of over 55% in size
#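 Inverse agonism was detected as reduced cAMP-driven luciferase luminescence after 24 h compound treatment. The cells were HEK293 clones expressing constitutively active human GLP-1R with the reporter. Reporter-only and GPR119 cell lines served as counterscreen controls.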
# TRPML1 ag = human mucolipin-1 channel agonism. Q9GZU1. AID 624414. activation, % (concentration not given with the values). hit rate 0.12% among 410,000. TRPML1-expressing cells, Ca2+ dye fluorescence, FDSS; in the data active = activation above about 50%; inconclusive = mostly about 30% to 49%; also: 0% is about no effect
# Target sequence (Q9GZU1 whole entry, looked up): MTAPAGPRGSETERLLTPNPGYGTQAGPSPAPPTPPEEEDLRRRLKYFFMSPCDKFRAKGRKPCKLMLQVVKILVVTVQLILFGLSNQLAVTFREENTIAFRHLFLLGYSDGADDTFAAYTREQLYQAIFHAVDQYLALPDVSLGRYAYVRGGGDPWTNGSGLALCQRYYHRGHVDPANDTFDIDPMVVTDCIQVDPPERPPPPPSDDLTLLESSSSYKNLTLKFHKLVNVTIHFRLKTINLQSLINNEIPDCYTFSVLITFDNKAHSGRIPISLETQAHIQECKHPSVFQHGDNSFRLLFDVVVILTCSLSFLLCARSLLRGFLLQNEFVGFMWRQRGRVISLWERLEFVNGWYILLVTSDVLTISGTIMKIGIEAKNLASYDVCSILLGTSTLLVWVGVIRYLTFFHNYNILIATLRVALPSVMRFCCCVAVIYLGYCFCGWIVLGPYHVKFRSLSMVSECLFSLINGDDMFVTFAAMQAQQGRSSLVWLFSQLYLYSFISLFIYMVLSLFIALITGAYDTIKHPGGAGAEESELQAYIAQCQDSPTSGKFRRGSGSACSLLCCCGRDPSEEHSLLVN
#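 Agonist activity was taken from a 110 s kinetic Ca2+ dye read on the FDSS after pinning compounds onto TRPML1-DL cells. The cells were seeded at 1,500/well with Tet inducer, incubated about 16 h, then dye-loaded at room temperature.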
# TRPML1 inh = inhibitors of human TRPML1 channel. Q9GZU1. TRPML1-inducible cells, Ca2+ dye fluorescence, FDSS; hits give low values; inhibition of EC80 agonist-evoked calcium signal. activity change, negative = inhibition, % (no concentration beside the values). hit rate 0.02% among 390,000; in the data active = activity change below about -50%; inconclusive = between about -30% and that limit;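 also: stimulus is agonist 54-4 at its EC80 concentration; % is scaled to controls: 0 for no effect and ±100 for the full control effect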
#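 Calcium fluorescence in TRPML1-DL cells induced overnight with Tet: a 110 s read after compound pin addition, then a 110 s antagonist read after challenge with 54-4 at 4 uM final (EC80).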
# GLP-1R agonist = agonists of human GLP-1 receptor; P43220; Potency, µM (doses to about 45.6 µM), for inactives: top-dose activation, most hits filed as activators; hit rate 0.007% among 380,000; HEK293 GLP-1R CRE-luciferase, luminescence, 4-6 h; cells express a hypersensitive GLP-1R form; AID 624172; also: potency is read from the fitted curve at half-maximal effect; % of control where 0% means no effect
# Numbers without * were called inactive; i = inactive; ? = inconclusive; . = not tested or not shown; [ ] = dose if it differs, or a comment. Only some compounds are listed: those with a hit (about 1.8% of all), similar ones and a draw of the others. Unless noted, calls follow the shape of the dose curve; as a rule, active = well fitted curve in the direction sought with a large enough effect; inconclusive = small, poorly fitted or top-dose-only effect, or another doubt; inactive = no such curve, though single readings can be large; an effect the other way counts as inactive or inconclusive.
SMILES,GLP1R cytotox,GLP-1R inv ag,TRPML1 ag,TRPML1 inh,GLP-1R agonist
Cc1ccc(OCc2nnc(SCC(=O)c3ccccc3)n2-c2ccccc2)cc1,-25%,-15%,1,5,7%
O=C1CC(c2nc3ccccc3n2CCCCOc2ccccc2)CN1c1ccccc1Cl (configuration not stated),-17%,10µM*,1,22,.
Cc1ccc(NC(=O)C2CCN(S(=O)(=O)c3cccs3)CC2)cc1C,3%,8.9µM*,2,1,-9%
Cc1cc(C)c(NC(=O)Cn2c(=O)n(CC(=O)NCc3ccccc3Cl)c(=O)c3sccc32)c(C)c1,-5%,10%,1,12,.
CCOc1ccc(NC(=O)c2nc(S(=O)(=O)Cc3ccc(F)cc3)ncc2Cl)cc1,.,.,1,.,.
S=C(NCc1ccccc1)Nc1cccc(Cl)c1,10µM*,?,0,24,-1%
Cc1ccc(S(=O)(=O)N2CCN(c3nc(-c4cnccn4)nc4ccccc34)CC2)cc1,.,.,-1,.,.
CCSc1ncc(Cl)c(C(=O)Nc2sc3c(c2C(=O)OC)CCCC3)n1,.,.,0,.,.
Cc1cc(NC(=O)CCN2CCC(C)CC2)ccc1Br,19%,10µM*,0,14,12%
Cc1c(CN(C)C)c2c(n1C)C(=O)c1ccc(Br)cc1-2,8.9µM*,132%,0,16,0%
CCCCC(Sc1nc2cc3c(cc2c(=O)n1CCCC(=O)NCc1ccc(OC)cc1)OCO3)C(=O)OCC (configuration not stated),13%,6%,1,9,.
CC(C)(C)c1ccc(NC(=O)COC(=O)C2(C)CC2(Cl)Cl)cc1 (configuration not stated),-24%,3.5µM*,1,-3,1%
COc1ccc(NC(=O)N2CCc3c([nH]c4ccc(OC)cc34)C2c2ccc(OC)cc2)cc1 (configuration not stated),-8%,?,0,-16,.
CC(C)c1nnc(NC(=O)c2ccc3c(c2)OCO3)s1,-10%,1.1µM*,3,13,-1%
CCOC(=O)c1[nH]c2c(c1Cc1ccccc1)C(=O)CC(c1ccccc1)C2 (configuration not stated),-13%,11µM*,0,-1,.
O=C(CN1C(=O)C(c2ccc(F)cc2)=NC12CCCCCC2)Nc1ccccc1Cl,-10%,?,1,-14,.
COc1ccccc1NC(=O)N(Cc1ccco1)Cc1cc2cccc(C)c2[nH]c1=O,-14%,11µM*,0,42,1%
COc1ccc(Br)cc1CNC(=O)C1CCN(c2nnc(-n3cccc3CNc3ccc(C)cc3)s2)CC1,1%,?,1,1,.
CCC(C)NC(=S)Nc1ccc2nc(N3CCOCC3)cc(C)c2c1 (configuration not stated),1%,-3%,-1,16,16%
O=C(Nc1cccc(F)c1)N(Cc1ccc(Cl)cc1)CC(O)C(F)(F)F (configuration not stated),?,5.6µM*,0,24,-19%
Cc1ccc(N2CCn3c2nc2c3c(=O)n(CCc3ccccc3)c(=O)n2C)cc1C,-1%,1%,-1,18,.
Clc1ccc(/C=N/Nc2ncnc3ccccc23)cc1Cl,2.2µM*,?,0,3,-3%
Cc1cc(N2CCN(Cc3nc(-c4ccc(Cl)cc4)oc3C)CC2)cc(C)n1,?,1µM*,0,2,8%
Cc1ccc(C)c(CN2C(=O)c3ccccc3S(=O)c3ccc(C(=O)N4CCCCC4)cc32)c1 (configuration not stated),2%,4%,-1,18,-1%
O=C(c1cccc(S(=O)(=O)N2CCOCC2)c1)N1CCN(C/C=C/c2ccccc2)CC1,-21%,-21%,-1,-1,1%
SMILES,GLP1R cytotox,GLP-1R inv ag,TRPML1 ag,TRPML1 inh,GLP-1R agonist
CN1/C(=C\C(=O)COC(=O)c2ccccc2O)C(C)(C)c2ccccc21,-2%,?,0,0,13%
C[C@H]1CN([C@@H](C)CO)C(=O)Cc2cc(NC(=O)CCC(F)(F)F)ccc2O[C@H]1CN(C)S(C)(=O)=O,0%,22%,-1,-6,-2%
O=c1oc2cc(O)ccc2cc1-c1nc2ccccc2o1,i,-21%,99*,.,-6%
CC1(C)Cc2cccc(C(=O)Nc3ccncc3)c2O1,-4%,-14%,1,19,18%
O=C(c1ccc2c(c1)OCCO2)N1CCN(c2nc(-c3cccs3)nc3ccccc23)CC1,.,.,0,.,.
N#CC(C#N)=NNc1ccc(S(=O)(=O)N2CCCCC2)cc1,?,1.3µM*,0,-10,-51%
CCc1cccc(OCC(=O)Nc2ccc(C)c(S(=O)(=O)N3CCCCCC3)c2)c1,7%,5µM*,3,37,7%
COc1cccc(NC(=O)CSc2nc3ccc(NC(=O)c4cccs4)cc3s2)c1,-4%,?,0,3,.
Cc1onc(-c2ccccc2Cl)c1C(=O)NC(=S)Nc1ccc(C(C)(C)C)cc1,?,-73%,-1,-4,-4%
O=C(/C=C/Nc1ccccc1)c1ccccc1,-9%,?,-1,-5,-40%
OC(c1ccc(F)cc1)c1ncc(-c2ccc(Oc3ccccc3)cc2)[nH]1 (configuration not stated),-11%,10µM*,0,.,-6%
CCN(CC)CCNCC(O)(c1ccc(Cl)cc1)c1ccc(Cl)cc1,2%,8.9µM*,0,5,1%
NC(=O)CSc1ccc2nnc(-c3ccncc3)n2n1,.,.,-1,.,.
Cc1ccccc1NC(=S)NC(=O)C1CCCCC1,?,8.9µM*,0,0,1%
Cc1cc(NC(=O)CSc2nc3c(sc4ccccc43)c(=O)n2CCCN2CCOCC2)n[nH]1,5µM*,0%,4,5,19%
CCOc1ccc(C2=Nn3c(nnc3-c3ccc(OC)cc3)SC2)cc1,-18%,0%,1,15,10µM*
COc1cccc(-n2c(=O)c3ccccc3n3c(=S)[nH]nc23)c1,-3%,13%,-1,-51*,3%
CC(C)NC(=S)N/N=C/c1c[nH]c2ccccc12,10µM*,?,0,-8,21%
CCCC1CC(C)(c2csc(Nc3ccc(OCC)cc3)n2)OC1=O (configuration not stated),-18%,11µM*,4,26,11%
c1ccc(C(c2ccccc2)c2noc(CN3CCN(C4CCCC4)CC3)n2)cc1,0%,13µM*,-1,-4,6%
O=C(c1ccccc1F)N(Cc1nc2ccccc2c(=O)[nH]1)C1CCCC1,?,10µM*,1,0,-3%
CCOc1cccc(CC(=O)N2CCc3c([nH]c4ccccc34)C2c2ccc(C)cc2)c1OCC (configuration not stated),-3%,10µM*,0,17,.
Cc1cc(C)nc(NC(=O)/C=C/c2cccs2)c1,3%,?,2,5,-2%
COC(=O)c1ccc(N/C=C\C(=O)c2ccc3c(c2)OCO3)cc1,8%[7.66 µM],50%[7.66 µM],0,4,5%

# Compound activity from PubChem BioAssay.
